# High-throughput results: PubChem, several laboratories
# NCOA1 inh: human NCOA1 inhibition; HEK293 GAL4-SRC1 luciferase reporter, luminescence; inhibition, % at 3.6 µM; AID 588354; 360,000 tested, 0.12% active;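 active means inhibition above the campaign mean plus 3 SD, with each screening campaign given its own cutoff, cut at about 60% in these data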;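 further: 0% = DMSO treated cells and 100% = gossypol at 36 µM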
# NCOA2 inhibitor: inhibits human steroid receptor coactivator 2; HEK293 GAL4-SRC2 luciferase reporter, luminescence; AID 651957; Q15596; 370,000 tested, 0.17% active; inhibition, % at 9 µM;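 active means inhibition above the mean inhibition of all tested compounds plus 3 SD, set per campaign, cut at about 52% in these data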;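 further: 0% = DMSO treated cells and 100% = cells given Gossypol at 36 µM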
# LRH-1 inv ag: inverse agonists of human LRH-1 (NR5A2); 360,000 tested, 0.13% active; inhibition, % at 3.6 µM; HEK293T StAR-luciferase reporter, LRH-1 transfected, 24 h; O00482;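 active means inhibition above the mean inhibition of all tested compounds plus 3 SD, cut at about 73% in these data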;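 further: 0% = DMSO wells and 100% = reporter-only cells lacking LRH-1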
# Gli-Sufu antag: Gli-Sufu pathway antagonism; Sufu-KO-LIGHT fibroblasts, Gli luciferase reporter luminescence; inhibition, % at 5 µM; 340,000 tested, 0.74% active; AID 588413;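 active means inhibition above about 55%, limit read from the data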;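 further: 0% = DMSO-treated cells and 100% = wells with medium but no cells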
# COUP-TFII inh: blocks human COUP-TFII nuclear receptor. P24468. HEK293T NGFI-A luciferase reporter, luminescence. inhibition, % at 8.6 µM. 370,000 tested, 0.7% active. AID 686940;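 active means inhibition above a per-plate cutoff, mean inhibition of test wells between control levels plus 3 SD, cut at about 38% in these data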;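 further: cells cotransfected with COUP-TFII expression vector driving the NGFI-A reporter; 0% = median of COUP-TF2 test wells and 100% = reporter-only cells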
# NCOA3 inh: inhibitors of human steroid receptor coactivator 3 (SRC3) | Q9Y6Q9 | HEK293 GAL4-SRC3 luciferase reporter, luminescence | inhibition, % at 3.6 µM | 360,000 tested, 0.17% active;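 active means inhibition above a per-campaign cutoff, the mean of all compounds plus 3 SD, cut at about 60% in these data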;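 further: 0% = DMSO-treated cells and 100% = gossypol-treated cells at 36 µM; higher means less SRC3-driven luciferase light from the GAL4 reporter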
# Gli antag conf: confirmation of Gli-SUFU pathway antagonists | shares compounds with Gli-Sufu antag | Sufu-KO-LIGHT cells, Gli luciferase reporter, luminescence | inhibition, % at 5 µM | 2,500 tested, 40% active | AID 602428;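 active means mean inhibition at 5 µM reaching about 45%, limit read from the data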;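 further: plate controls were DMSO-treated cells for no effect and wells lacking cells for full effect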
# SufuKO cytotox: cytotoxicity counter-screen for Gli-SUFU antagonists; shares compounds with Gli-Sufu antag; Sufu-KO-LIGHT cells cytotoxicity, ATP luminescence; cytotoxicity, % at 5 µM; 2,500 tested, 32% active; AID 651994;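 active means mean cytotoxicity at 5 µM above about 25%, limit read from the data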;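 further: cells exposed to compound overnight for roughly 16 to 18 hours; plate controls were DMSO wells with cells for no effect and medium without cells for full effect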
# Wnt3a counter: inhibits Wnt3a reporter, counter-screen for Gli-SUFU antagonists; shares compounds with Gli-Sufu antag; Wnt-LIGHT cells, Wnt3a-driven luciferase reporter, luminescence; inhibition, % at 6.25 µM; 2,500 tested, 20% active; AID 651995;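 active means mean inhibition above about 25%, limit read from the data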
# Numbers without * were called inactive; . = not tested or not shown; ! = repeats disagree. In the library only some 1.2% were active in any assay of this set; here they are far more common.
SMILES,NCOA1 inh,NCOA2 inhibitor,LRH-1 inv ag,Gli-Sufu antag,COUP-TFII inh,NCOA3 inh,Gli antag conf,SufuKO cytotox,Wnt3a counter
CCN(CC)c1ccc(/C=N/Nc2nc(C)cc(=O)[nH]2)c(O)c1,80.9*,46.0,32.5,91.4*,-2.4,84.0*,84.7*,40.7*,70.5*
O=c1[nH]c(=O)n(C2C[C@H](O)[C@@H](CO)O2)cc1C(F)(F)F (stereo partly drawn),74.6*,-5.5,-29.4,30.3,-18.9,72.5*,.,.,.
COc1cc(C(=O)NC2CCN(C)CC2)ccc1Nc1ncc2c(n1)N(C1CCCC1)CCC(=O)N2C(C)C,-10.8,.,27.4,30.4,.,9.9,.,.,.
O=C1CCC2S/C(=C/Nc3ccc(C(F)(F)F)cc3)C(=O)N12 (stereo not drawn),32.6,71.8*,10.3,57.5*,32.5,31.1,60.1*,2.5,105.9*
CCCCNC(=O)C[C@H]1C(=O)N(CCCOC)C2=CCCCC[C@]21C(=O)OC,.,-11.3,.,.,-8.4,.,.,.,.
COc1ccc(N(C(=O)Cc2cccs2)C(C(=O)NC2CCCC2)c2ccncc2)cc1OC (stereo not drawn),11.1,4.0,5.5,-5.7,10.7,3.1,.,.,.
Cn1c(C(=O)NC2CCCC2)cc2c(=O)n(C)c3ccccc3c21,2.7,-34.3,6.0,98.6*,-25.1,9.2,30.9,14.3,-22.2
O=C1CCCC/C1=C/Nc1cccc(C(F)(F)F)c1,-15.6,-6.9,-23.1,-7.5,-14.2,0.2,.,.,.
CCn1c(SCc2nc3ccccc3c(=O)[nH]2)nc2ccccc21,-12.2,-5.4,-2.9,56.2*,5.2,-18.0,13.0,25.5*,-23.5
CNc1nc(SCC(=O)Nc2ccc(Cl)c(Cl)c2)nc(N2CCOCC2)n1,-14.8,9.0,5.0,18.6,12.0,15.2,.,.,.
O=C(CC(Cc1ccccc1)C(=O)O)Nc1ccc(F)cc1 (stereo not drawn),-13.8,11.7,2.9,9.6,1.6,2.5,.,.,.
CC(OC(=O)c1cccc(-n2cnnn2)c1)C(=O)Nc1ccc(F)cc1 (stereo not drawn),-2.4,25.1,-1.4,50.0,27.3,11.7,24.6,10.2,5.6
COc1ccccc1CN(Cc1nc2ccccc2c(=O)[nH]1)S(=O)(=O)c1ccc(C)cc1,.,-0.9,.,52.9,3.1,.,40.2,7.5,-1.9
COc1ccccc1Nc1nc(N2CCOCC2)nc(N2CCOCC2)n1,16.9,3.5,29.7,0.3,-11.8,9.3,.,.,.
COc1ccc(-n2ncc3c(N4CCC(C)CC4)ncnc32)cc1,-71.4,-27.2,-64.3,-46.9,-16.3,-86.1,.,.,.
CC(C)CC(OC(=O)c1ccc(Cl)nc1)C(=O)NC1CCCC1 (stereo not drawn),6.6,-4.8,-16.0,55.8*,-15.6,-4.7,15.9,8.6,50.1*
Cc1ccccc1Cn1cc(CN2[C@H](Cc3ccccc3)COc3cc(Br)ccc3S2(=O)=O)nn1,.,10.7,.,.,4.3,.,.,.,.
CC(C)(C)c1ccc(C(=O)Nc2cccnc2)cc1,-77.5,-67.9,-153.3,-60.2,-20.4,-96.1,.,.,.
Cc1[nH]n(-c2ccccc2)c(=S)c1C=NCCCN=Cc1c(C)[nH]n(-c2ccccc2)c1=S,-5.2,-14.6,-9.9,71.3*,12.7,-4.0,31.9,31.9*,-94.0
CC(=O)NC(Cc1ccccc1C)C(=O)NC1CCN(C(=O)NCc2ccccc2)CC1 (stereo not drawn),-11.0,-37.7,-7.4,58.4*,2.1,10.1,21.8,1.8,-1.8
CC(=O)c1ccc(N2CCN(c3ncc(C(F)(F)F)cc3Cl)CC2)cc1,-8.1,-2.5,-10.5,-0.7,3.1,0.2,.,.,.
O=C(C[C@@H]1C/C=C\C[C@H](NC(=O)OCC2c3ccccc3-c3ccccc32)C(=O)OC[C@@H]2CCCN2C1=O)N[C@@H](CO)Cc1ccccc1,2.0,-13.5,-10.2,33.3,1.4,-2.5,.,.,.
COc1ccc(OCc2cc(C(=O)N3CCCC(CO)C3)no2)c2ccccc12 (stereo not drawn),-88.2,-53.2,-80.5,-17.6,-36.7,-78.5,.,.,.
Cc1ccc(NC(=O)CCN2CCCCC2)cc1,20.5,59.3*,8.7,0.9,-17.0,7.8,.,.,.
Cc1ccccc1N1C(=O)c2cccc([N+](=O)[O-])c2C1=O,1.0,8.0,14.8,64.8*,-15.1,16.5,18.4,4.5,13.9
SMILES,NCOA1 inh,NCOA2 inhibitor,LRH-1 inv ag,Gli-Sufu antag,COUP-TFII inh,NCOA3 inh,Gli antag conf,SufuKO cytotox,Wnt3a counter
COc1ccc(/C=C(/NC(=O)c2ccccc2)C(=O)N/N=C/c2ccc3c(c2)OCO3)cc1OC,-14.7,3.6,8.9,83.8*,1.7,-9.2,18.4,-0.4,-7.0
CC(C)(C)C(=O)NC(=S)Nc1ccccc1C(=O)NC1CCCCC1,7.9,-0.1,-6.9,76.2*,-3.0,-29.0,21.1,46.2*,-20.6
CC(=O)N1CCN(C(=O)c2c(-c3ccccc3)noc2C)CC1,-1.2,-47.3,17.6,58.9*,-1.3,1.1,24.7,8.2,-12.5
Brc1ccc(N2O[C@H]3C=C[C@@H]2C3)nc1,.,-70.8,.,.,4.0,.,.,.,.
COc1cccc(CN(C)CC(=O)Nc2cccc(S(=O)(=O)N(C)c3ccccc3)c2)c1OC,-7.9,8.7,-40.5,12.4,12.9,-6.9,.,.,.
CCOC(=O)c1c(NC(=O)CN(CC)CC)sc2c1CCN(C(=O)OCC)C2,1.0,-12.5,25.9,-12.1,11.7,3.1,.,.,.
Cc1nn(-c2ccccc2)c2sc(C(=O)N3CCN(C(c4ccccc4)c4ccc(Cl)cc4)CC3)cc12 (stereo not drawn),.,-5.0,.,.,-17.7,.,.,.,.
CC(=O)/C(N=Nc1ccc(C(=O)O)cc1[N+](=O)[O-])=C(\C)O,4.1,-10.8,3.9,80.0*,14.2,24.8,7.5,5.3,-13.6
O=C(Nc1ccc(Oc2cccc3ccccc23)cc1)c1ccco1,-16.5,-18.9,-45.9,96.8*,-6.4,-25.0,-3.1,23.2,-6.8
COc1ccc(N=Nc2ccc(N)nc2N)cc1,-110.5,-63.5,-136.8,-117.0,-44.2,-105.4,.,.,.
CCC(C(=O)NCCN1CCN(C)CC1)n1c(C)c2cnn(-c3ccccc3)c(=O)c2c1C (stereo not drawn),5.5,3.1,4.5,94.0*,2.8,1.7,9.7,23.7,-9.2
CC(=O)CC[C@@H]1CC[C@]2(CCCN(S(=O)(=O)c3ccccc3)C2)O1,.,-16.5,.,.,5.5,.,.,.,.
